# Data taken from publication PMC7862700, “An all-to-all approach to the identification of sequence-specific readers for epigenetic DNA modifications on cytosine”.
# Key:
# Experiment in all cases: DAPPL (digital affinity profiling via proximity ligation, sequencing); 10 mM Tris-HCl pH 7.5, 50 mM NaCl, 1 mM DTT, 4% glycerol, room temperature, 30 min; GST-TFs on glutathione beads, 16-mer random dsDNA library, 0.1% formaldehyde crosslink after washing; high values mean tight binding
# FEV = target: T1, FEV (Homo sapiens, UniProt Q99581 1-238); settings: protein: recombinant; tags: N-terminal GST; dsDNA, one strand shown
# T1 sequence: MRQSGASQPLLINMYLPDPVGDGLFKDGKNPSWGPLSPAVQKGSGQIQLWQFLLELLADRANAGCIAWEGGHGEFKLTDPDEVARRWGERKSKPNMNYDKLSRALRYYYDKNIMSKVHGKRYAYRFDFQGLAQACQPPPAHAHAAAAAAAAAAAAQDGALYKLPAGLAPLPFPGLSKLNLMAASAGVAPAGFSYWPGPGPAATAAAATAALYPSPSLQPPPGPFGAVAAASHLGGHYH
# How it was run: (§1)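 After expression in yeast as GST fusions, human transcription factors were bound to glutathione beads, DNA-barcoded and mixed with a tag-only sample. The pools were incubated with 200 nmole of a 16-mer random double-stranded DNA library in Tris/NaCl/DTT/glycerol buffer (30 min, room temperature), washed and crosslinked with 0.1% formaldehyde. Proximity ligation with BsaI/T4 ligase ran for 1 h at 37 °C, before PCR amplification and sequencing on an Illumina NextSeq500. Binding signal is a hexamer's read frequency for a factor divided by its frequency for the tag-only sample.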
# ETV5 = ETV5 (Homo sapiens, UniProt P41161 1-510); settings: protein: recombinant; tags: N-terminal GST; dsDNA, one strand shown
# Chain of ETV5 (P41161 whole entry): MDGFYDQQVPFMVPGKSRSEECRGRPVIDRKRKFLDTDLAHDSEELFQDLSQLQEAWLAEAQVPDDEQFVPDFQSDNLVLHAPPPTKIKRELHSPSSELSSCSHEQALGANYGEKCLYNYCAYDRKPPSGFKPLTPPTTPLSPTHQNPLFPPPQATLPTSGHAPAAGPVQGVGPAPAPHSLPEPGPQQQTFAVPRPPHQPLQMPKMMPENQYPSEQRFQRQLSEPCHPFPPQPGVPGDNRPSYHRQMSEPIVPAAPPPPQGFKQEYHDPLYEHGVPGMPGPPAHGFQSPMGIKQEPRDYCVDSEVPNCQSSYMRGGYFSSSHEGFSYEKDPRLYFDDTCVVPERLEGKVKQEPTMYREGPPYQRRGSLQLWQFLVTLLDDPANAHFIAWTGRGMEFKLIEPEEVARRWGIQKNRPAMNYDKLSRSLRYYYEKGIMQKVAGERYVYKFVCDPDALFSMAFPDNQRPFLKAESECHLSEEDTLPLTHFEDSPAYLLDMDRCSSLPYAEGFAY
# How it was run: as §1
# HSF1 = HSF1 (Homo sapiens, UniProt Q00613 1-529); settings: protein: recombinant; tags: N-terminal GST; chain copies: 3; dsDNA, one strand shown
# Chain of HSF1 (Q00613 whole entry): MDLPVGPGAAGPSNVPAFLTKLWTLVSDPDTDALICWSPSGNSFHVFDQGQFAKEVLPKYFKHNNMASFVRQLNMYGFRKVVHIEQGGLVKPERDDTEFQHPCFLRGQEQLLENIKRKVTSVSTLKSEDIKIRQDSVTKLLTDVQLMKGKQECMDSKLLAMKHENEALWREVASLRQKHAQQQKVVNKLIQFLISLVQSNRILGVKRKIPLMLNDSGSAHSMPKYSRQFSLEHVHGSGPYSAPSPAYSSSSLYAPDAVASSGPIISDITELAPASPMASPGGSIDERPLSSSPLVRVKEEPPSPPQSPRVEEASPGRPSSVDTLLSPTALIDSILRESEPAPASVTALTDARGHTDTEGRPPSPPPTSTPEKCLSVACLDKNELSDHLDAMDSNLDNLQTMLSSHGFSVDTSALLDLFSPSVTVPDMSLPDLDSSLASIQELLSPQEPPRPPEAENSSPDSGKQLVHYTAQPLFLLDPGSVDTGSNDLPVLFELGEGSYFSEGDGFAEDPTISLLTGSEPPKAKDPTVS
# How it was run: as §1
# SPIC = target: T2, SPIC (Homo sapiens, UniProt Q8N5J4 1-248); settings: protein: recombinant; tags: N-terminal GST; dsDNA, one strand shown
# T2 sequence: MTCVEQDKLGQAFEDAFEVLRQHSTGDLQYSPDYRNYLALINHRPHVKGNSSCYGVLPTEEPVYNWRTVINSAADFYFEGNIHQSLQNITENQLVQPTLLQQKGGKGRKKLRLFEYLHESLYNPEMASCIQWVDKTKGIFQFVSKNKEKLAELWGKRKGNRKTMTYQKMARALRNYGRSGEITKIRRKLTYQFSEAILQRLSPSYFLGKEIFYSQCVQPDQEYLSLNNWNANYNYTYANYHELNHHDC
# How it was run: as §1
# ELF4 = ELF4 (Homo sapiens, UniProt Q99607 1-663); settings: protein: recombinant; tags: N-terminal GST; dsDNA, one strand shown
# Chain of ELF4 (Q99607 whole entry): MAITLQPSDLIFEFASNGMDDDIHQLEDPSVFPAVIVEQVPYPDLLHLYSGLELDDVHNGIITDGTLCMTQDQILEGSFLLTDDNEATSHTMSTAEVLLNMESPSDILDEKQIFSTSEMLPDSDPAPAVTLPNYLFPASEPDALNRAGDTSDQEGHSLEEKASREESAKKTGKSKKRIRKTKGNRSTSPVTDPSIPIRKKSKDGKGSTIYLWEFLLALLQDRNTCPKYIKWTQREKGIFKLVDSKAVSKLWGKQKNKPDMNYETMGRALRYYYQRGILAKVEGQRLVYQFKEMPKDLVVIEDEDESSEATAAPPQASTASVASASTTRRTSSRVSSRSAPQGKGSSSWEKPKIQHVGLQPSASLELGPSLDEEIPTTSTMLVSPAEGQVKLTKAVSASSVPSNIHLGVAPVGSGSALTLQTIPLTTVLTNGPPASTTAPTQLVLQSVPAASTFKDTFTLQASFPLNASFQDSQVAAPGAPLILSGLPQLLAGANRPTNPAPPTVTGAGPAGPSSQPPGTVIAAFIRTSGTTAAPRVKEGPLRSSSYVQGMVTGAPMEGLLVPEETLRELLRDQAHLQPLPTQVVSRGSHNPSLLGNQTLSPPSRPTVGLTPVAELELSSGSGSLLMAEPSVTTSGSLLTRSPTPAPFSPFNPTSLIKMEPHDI
# How it was run: as §1
# ELK4 = target: T3, ELK4 (Homo sapiens, UniProt P28324-2 1-405); settings: protein: recombinant; tags: N-terminal GST; dsDNA, one strand shown
# T3 sequence: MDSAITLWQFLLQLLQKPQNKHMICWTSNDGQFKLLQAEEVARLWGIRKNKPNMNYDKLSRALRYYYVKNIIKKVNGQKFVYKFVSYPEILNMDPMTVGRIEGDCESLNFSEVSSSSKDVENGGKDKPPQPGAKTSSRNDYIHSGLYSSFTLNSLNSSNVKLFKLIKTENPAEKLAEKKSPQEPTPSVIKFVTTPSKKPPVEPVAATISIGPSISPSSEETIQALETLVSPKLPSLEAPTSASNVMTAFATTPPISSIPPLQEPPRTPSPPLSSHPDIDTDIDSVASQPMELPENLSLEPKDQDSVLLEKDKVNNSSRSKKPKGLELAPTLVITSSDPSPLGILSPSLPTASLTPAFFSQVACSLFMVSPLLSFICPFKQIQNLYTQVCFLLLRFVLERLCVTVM
# How it was run: as §1
# ETV2 = target: T4, ETV2 (Homo sapiens, UniProt O00321 1-342); settings: protein: recombinant; tags: N-terminal GST; dsDNA, one strand shown
# T4 sequence: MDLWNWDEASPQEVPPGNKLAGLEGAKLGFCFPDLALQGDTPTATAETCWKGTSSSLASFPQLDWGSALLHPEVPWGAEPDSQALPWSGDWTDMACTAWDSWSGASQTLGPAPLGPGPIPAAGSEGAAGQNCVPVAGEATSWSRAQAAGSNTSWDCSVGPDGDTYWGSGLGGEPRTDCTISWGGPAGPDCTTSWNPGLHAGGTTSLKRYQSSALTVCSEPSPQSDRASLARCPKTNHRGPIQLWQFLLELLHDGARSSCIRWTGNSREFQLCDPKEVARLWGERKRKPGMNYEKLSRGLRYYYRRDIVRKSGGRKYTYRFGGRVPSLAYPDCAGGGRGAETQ
# How it was run: as §1
# ELF3 = target: T5, ELF3 (Homo sapiens, UniProt P78545 1-371); settings: protein: recombinant; tags: N-terminal GST; dsDNA, one strand shown
# T5 sequence: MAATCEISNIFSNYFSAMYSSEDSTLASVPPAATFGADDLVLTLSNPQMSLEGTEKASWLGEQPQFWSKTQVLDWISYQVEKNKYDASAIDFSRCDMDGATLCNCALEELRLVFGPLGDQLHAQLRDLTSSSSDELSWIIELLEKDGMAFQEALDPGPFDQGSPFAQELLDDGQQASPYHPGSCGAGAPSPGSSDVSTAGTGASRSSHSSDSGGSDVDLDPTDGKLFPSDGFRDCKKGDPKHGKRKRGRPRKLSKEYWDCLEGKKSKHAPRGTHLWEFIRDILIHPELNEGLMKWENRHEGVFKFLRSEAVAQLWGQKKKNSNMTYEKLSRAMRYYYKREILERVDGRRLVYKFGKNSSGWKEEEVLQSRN
# How it was run: as §1
# CRX = CRX (Homo sapiens, UniProt O43186 1-299); settings: protein: recombinant; tags: N-terminal GST; dsDNA, one strand shown
# Chain of CRX (O43186 whole entry): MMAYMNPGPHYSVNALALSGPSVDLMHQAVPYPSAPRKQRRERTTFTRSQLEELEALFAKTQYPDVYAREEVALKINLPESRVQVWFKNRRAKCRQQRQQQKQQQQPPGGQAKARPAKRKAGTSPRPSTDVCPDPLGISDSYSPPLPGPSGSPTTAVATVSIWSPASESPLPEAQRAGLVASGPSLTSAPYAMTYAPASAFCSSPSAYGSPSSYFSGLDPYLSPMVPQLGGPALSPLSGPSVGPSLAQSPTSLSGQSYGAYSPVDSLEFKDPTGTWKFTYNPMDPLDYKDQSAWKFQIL
# How it was run: as §1
# ETV1 = ETV1 (Homo sapiens, UniProt P50549 1-477); settings: protein: recombinant; tags: N-terminal GST; dsDNA, one strand shown
# Chain of ETV1 (P50549 whole entry): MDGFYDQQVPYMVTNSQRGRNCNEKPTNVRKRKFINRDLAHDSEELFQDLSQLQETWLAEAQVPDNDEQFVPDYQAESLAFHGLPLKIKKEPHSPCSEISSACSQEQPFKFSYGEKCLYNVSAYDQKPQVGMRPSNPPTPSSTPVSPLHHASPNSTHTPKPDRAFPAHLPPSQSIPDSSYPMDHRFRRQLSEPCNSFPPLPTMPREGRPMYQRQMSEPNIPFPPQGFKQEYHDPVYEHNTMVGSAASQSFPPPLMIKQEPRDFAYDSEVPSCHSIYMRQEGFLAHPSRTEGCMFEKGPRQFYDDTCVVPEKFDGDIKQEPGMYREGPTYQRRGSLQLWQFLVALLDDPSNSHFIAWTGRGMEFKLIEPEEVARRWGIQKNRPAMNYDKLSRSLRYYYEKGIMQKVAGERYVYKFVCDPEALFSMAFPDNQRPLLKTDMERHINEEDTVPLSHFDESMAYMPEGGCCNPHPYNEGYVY
# How it was run: as §1
# ERF = target: T6, ERF (Homo sapiens, UniProt P50548 1-548); settings: protein: recombinant; tags: N-terminal GST; dsDNA, one strand shown
# T6 sequence: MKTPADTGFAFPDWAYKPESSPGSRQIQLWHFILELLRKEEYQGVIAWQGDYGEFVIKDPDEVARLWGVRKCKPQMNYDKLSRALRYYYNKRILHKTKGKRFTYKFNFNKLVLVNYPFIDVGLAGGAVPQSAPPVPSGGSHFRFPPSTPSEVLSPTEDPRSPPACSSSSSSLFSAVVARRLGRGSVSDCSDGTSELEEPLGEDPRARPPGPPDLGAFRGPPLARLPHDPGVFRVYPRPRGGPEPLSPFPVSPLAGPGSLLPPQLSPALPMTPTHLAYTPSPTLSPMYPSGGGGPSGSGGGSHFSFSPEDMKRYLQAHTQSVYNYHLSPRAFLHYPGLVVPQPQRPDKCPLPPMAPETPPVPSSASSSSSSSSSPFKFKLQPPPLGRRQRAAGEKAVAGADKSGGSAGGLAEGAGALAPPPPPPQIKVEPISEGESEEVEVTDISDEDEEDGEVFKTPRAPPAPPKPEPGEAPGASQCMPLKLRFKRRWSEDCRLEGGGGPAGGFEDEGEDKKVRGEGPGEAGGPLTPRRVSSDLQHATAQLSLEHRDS
# How it was run: as §1
# ETV3L = target: T7, ETV3L (Homo sapiens, UniProt Q6ZN32 1-361); settings: protein: recombinant; tags: N-terminal GST; dsDNA, one strand shown
# T7 sequence: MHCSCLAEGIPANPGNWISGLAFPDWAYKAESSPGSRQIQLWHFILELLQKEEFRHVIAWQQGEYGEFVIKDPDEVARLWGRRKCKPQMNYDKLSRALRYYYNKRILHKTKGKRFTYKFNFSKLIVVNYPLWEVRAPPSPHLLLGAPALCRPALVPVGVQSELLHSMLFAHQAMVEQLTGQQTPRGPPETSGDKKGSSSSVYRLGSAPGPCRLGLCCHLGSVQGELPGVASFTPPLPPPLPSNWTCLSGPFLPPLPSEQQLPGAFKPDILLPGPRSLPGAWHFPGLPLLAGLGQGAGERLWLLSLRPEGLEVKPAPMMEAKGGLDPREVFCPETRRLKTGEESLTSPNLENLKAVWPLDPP
# How it was run: as §1
# ETS2 = target: T8, ETS2 (Homo sapiens, UniProt P15036 1-469); settings: protein: recombinant; tags: N-terminal GST; dsDNA, one strand shown
# T8 sequence: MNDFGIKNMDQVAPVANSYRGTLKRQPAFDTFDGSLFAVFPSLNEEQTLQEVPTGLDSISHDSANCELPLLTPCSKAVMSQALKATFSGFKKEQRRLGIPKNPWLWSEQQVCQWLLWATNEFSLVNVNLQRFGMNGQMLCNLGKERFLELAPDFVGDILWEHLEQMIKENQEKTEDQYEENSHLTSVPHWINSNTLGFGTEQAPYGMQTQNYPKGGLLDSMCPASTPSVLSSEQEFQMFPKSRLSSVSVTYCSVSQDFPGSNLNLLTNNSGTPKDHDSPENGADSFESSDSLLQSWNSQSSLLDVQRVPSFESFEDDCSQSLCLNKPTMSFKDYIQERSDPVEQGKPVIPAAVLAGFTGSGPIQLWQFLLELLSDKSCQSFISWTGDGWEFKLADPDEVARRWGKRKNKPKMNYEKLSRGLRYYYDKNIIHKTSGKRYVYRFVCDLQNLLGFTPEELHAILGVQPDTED
# How it was run: as §1
# SPDEF = target: T9, SPDEF (Homo sapiens, UniProt O95238 1-335); settings: protein: recombinant; tags: N-terminal GST; dsDNA, one strand shown
# T9 sequence: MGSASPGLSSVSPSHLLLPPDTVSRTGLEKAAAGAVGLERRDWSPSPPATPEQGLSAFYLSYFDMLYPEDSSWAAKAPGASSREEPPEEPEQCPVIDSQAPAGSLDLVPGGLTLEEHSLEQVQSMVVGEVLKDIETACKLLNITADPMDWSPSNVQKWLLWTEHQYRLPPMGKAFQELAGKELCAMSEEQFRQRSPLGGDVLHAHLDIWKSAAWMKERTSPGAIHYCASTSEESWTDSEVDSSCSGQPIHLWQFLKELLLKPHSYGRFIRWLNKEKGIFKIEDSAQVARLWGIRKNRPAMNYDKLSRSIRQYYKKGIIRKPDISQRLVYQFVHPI
# How it was run: as §1
# ETV7 = target: T10, ETV7 (Homo sapiens, UniProt Q9Y603 1-341); settings: protein: recombinant; tags: N-terminal GST; dsDNA, one strand shown
# T10 sequence: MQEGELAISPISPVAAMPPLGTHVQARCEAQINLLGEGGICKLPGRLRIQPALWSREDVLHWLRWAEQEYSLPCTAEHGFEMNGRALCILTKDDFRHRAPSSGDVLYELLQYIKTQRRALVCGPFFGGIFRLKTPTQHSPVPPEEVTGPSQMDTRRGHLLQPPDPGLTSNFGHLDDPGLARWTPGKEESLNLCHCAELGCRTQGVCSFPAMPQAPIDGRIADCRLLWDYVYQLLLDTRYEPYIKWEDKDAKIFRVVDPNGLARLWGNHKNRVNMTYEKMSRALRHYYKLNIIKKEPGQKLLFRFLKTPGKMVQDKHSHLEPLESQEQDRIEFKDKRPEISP
# How it was run: as §1
# ELF5 = target: T11, ELF5 (Homo sapiens, UniProt Q9UKW6-2 1-255); settings: protein: recombinant; tags: N-terminal GST; dsDNA, one strand shown
# T11 sequence: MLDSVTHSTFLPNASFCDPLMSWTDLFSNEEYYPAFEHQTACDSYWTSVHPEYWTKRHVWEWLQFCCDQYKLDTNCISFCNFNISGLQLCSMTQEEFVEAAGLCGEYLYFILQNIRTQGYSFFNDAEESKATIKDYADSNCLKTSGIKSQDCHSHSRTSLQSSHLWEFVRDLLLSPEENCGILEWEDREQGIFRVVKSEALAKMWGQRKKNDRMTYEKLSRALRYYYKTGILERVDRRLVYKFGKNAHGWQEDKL
# How it was run: as §1
# ETV3 = target: T12, ETV3 (Homo sapiens, UniProt P41162-2 1-143); settings: protein: recombinant; tags: N-terminal GST; dsDNA, one strand shown
# T12 sequence: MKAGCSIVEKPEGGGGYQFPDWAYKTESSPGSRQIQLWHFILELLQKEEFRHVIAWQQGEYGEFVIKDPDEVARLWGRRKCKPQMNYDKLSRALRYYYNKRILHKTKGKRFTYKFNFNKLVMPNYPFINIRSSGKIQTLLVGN
# How it was run: as §1
# ETV6 = ETV6 (Homo sapiens, UniProt P41212 1-452); settings: protein: recombinant; tags: N-terminal GST; dsDNA, one strand shown
# Chain of ETV6 (P41212 whole entry): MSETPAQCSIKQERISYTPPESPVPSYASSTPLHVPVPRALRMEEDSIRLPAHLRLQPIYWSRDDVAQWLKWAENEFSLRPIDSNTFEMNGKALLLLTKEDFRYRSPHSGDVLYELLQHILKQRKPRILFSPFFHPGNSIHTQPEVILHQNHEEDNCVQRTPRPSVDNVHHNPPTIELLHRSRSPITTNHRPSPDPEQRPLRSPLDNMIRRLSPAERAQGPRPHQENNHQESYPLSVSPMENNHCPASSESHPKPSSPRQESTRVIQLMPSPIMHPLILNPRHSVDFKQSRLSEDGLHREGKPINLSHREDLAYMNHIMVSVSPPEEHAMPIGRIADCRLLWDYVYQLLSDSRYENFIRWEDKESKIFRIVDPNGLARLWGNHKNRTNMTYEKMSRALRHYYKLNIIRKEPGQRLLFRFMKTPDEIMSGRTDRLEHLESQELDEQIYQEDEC
# How it was run: as §1
sequence,measurement,setting,value
GTTCTG,binding signal,FEV,"1.03 fold enrichment (6-mer frequency, TF over GST control)"
same,binding signal,ETV5,"1.08 fold enrichment (6-mer frequency, TF over GST control)"
same,binding signal,HSF1,"1.84 fold enrichment (6-mer frequency, TF over GST control)"
same,binding signal,SPIC,"1.1 fold enrichment (6-mer frequency, TF over GST control)"
same,binding signal,ELF4,"1.14 fold enrichment (6-mer frequency, TF over GST control)"
same,binding signal,ELK4,"1.3 fold enrichment (6-mer frequency, TF over GST control)"
same,binding signal,ETV2,"1.09 fold enrichment (6-mer frequency, TF over GST control)"
same,binding signal,ELF3,"1.12 fold enrichment (6-mer frequency, TF over GST control)"
same,binding signal,CRX,"1.01 fold enrichment (6-mer frequency, TF over GST control)"
same,binding signal,ETV1,"1.1 fold enrichment (6-mer frequency, TF over GST control)"
same,binding signal,ERF,"1.12 fold enrichment (6-mer frequency, TF over GST control)"
same,binding signal,ETV3L,"1.23 fold enrichment (6-mer frequency, TF over GST control)"
same,binding signal,ETS2,"1.05 fold enrichment (6-mer frequency, TF over GST control)"
same,binding signal,SPDEF,"1 fold enrichment (6-mer frequency, TF over GST control)"
same,binding signal,ETV7,"1.07 fold enrichment (6-mer frequency, TF over GST control)"
same,binding signal,ELF5,"1.1 fold enrichment (6-mer frequency, TF over GST control)"
same,binding signal,ETV3,"1.13 fold enrichment (6-mer frequency, TF over GST control)"
same,binding signal,ETV6,"1.1 fold enrichment (6-mer frequency, TF over GST control)"
